Structures are written as SMILES. “And” between values parts separate entries of the source, which are not always exact repeats. Identical values can stand only once. Out of some 290,000 compounds screened, about 2,700 (0.93%) were called active. This excerpt belongs to a sample that is enriched for actives. A number with no mark means an inactive call.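 The calls were made as follows: active = inhibition above the screen-wide mean plus 3 SD, computed separately per campaign (cut at about 16% in these data); inactive = the rest.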

Experimental findings from PubChem BioAssay AID1789 (The Scripps Research Institute Molecular Screening Center, 2009) are described below.

This assay deals with Heat shock protein HSP 90 (rabbit reticulocyte lysate; luciferase refolding). The assay is described as follows: HSP90 inhibitors, primary screen, cell lysate, luminescence (AID 1789).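 Also: 0% = DMSO wells and 100% = 60 µM geldanamycin wells; inhibitors lower the luminescence because luciferase stays unfolded.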 Particulars: 3 h, at 5.6 µM, stronger effect = higher value.
On to `Clc1c(OCCCn2ccnc2)ccc2ccccc12`, for which the inhibition is 1.78%.
To `CC(C)Cc1nnc(NC(=O)CN2C(=O)NC3(CCCCC3)C2=O)s1` belongs -3.19%; to `O=C(Cn1ncc(N2CCCC2)c(Br)c1=O)c1ccc(Cl)cc1`, -0.91%.
As for `COCCC(=O)N1CCC(Oc2ccc(C(=O)NCc3ccon3)cc2)CC1`, the figure is -1.71%; as for `CCOC(=O)c1c(C)[nH]c2c1-c1ccccc1C(=O)C2=O`, -1.61%.
As for `O=C(Oc1cccc(C(=S)N2CCOCC2)c1)c1cccc(Cl)c1`, the figure is -2.58%.
`CC1Cn2c(nnc2-c2cccs2)S1` (stereo unspecified): the inhibition was 27.3% (active).
As for `Cc1cccc(N(C)C(=O)CN2C(=O)COc3ccc(S(=O)(=O)N4CCCCCC4)cc32)c1`, the figure is 2.46%; as for `CCc1nnc(NC(=O)CCC(=O)N2CCN(c3cc(C)ccc3C)CC2)s1`, -1.11%; as for `CCS(=O)(=O)N1CCCC(C(=O)NCc2ccc(C)cc2)C1` (stereo unspecified), -1.37%.
As for `CC(C)C[C@H](NC(=O)C1CC(=O)N(c2ccc3c(c2)OCCO3)C1)C(=O)NC1CCCC1` (stereo partly specified), the figure is -1.77%.
To `CC(C)CNC(=O)/C=C/C(=O)O` belongs 0.58% and -0.1%; to `O=C(COc1cc2oc(=O)c3c(c2cc1Cl)CCC3)NCCCN1CCOCC1`, -0.69%.
As for `CCN(CC)CCNc1nc(-c2ccc(OC(F)F)cc2)c(C)s1`, the inhibition was 1.64%.
To `COCC(C)OC(=O)c1c(N)n(CCCN2CCOCC2)c2nc3ccccc3nc12` (stereo unspecified) belongs 4.05%; to `O=C(Nc1ccn(Cc2ccccc2)n1)c1cccc(F)c1`, 11.1%; to `COc1ccc(NC(=O)NCc2ccc3c(c2)OCO3)c(OC)c1`, -7.38%.
To `CCOc1cc(C2/C(=C(/O)c3ccc(S(=O)(=O)N4CCCCC4)cc3)C(=O)C(=O)N2CCOC)ccc1O` (stereo unspecified) belongs -4.72%; to `C=CCc1cc(S(=O)(=O)c2ccc(O)c(CC=C)c2)ccc1O`, -0.52%.
To `Cc1nc2ccc(C(=O)O)cc2[nH]1` belongs 31.3% (active).
As for `COc1cc2c(cc1OC)C(c1cccc([N+](=O)[O-])c1)=NCC2`, the inhibition was -2.48%.
As for `CCOC(=O)c1sc(NC(=O)c2sc(C)nc2C)nc1C`, the figure is 9.21%; as for `COc1cccc2c(C)c(C(=O)O)[nH]c12`, 30.8% (active).
On to `CC(=O)c1ccc(N2CCN(C(=O)CCc3ccccc3)CC2)cc1`, for which the inhibition was -1.79%.
As for `CCOc1cccc(/C=C/c2ccc3ccccc3n2)c1OC(C)=O`, the figure is 11.8%; as for `COC(CNC(=O)c1ccc2c(c1)ncn2-c1cc(C)cc(C)c1)OC`, -2.44%.
As for `Cc1cnc(NC(=O)c2ccccn2)s1`, the figure is 21% (active); as for `COc1cc(/C=C(\C#N)c2nc3ccccc3[nH]2)ccc1O`, -1.74%.
As for `S=c1[nH]nc(/C=C/c2ccccc2)o1`, the figure is -3.77%; as for `Cc1nc([N+](=O)[O-])cn1CC(=O)Nc1ccc(Cl)cc1`, -5.8%.
Take `CCn1cc(/C=C(\NC(=O)c2ccc(C)cc2)C(=O)NCCN2CCOCC2)c2ccccc21`: the inhibition was 3.27%.
`CCc1ccc2oc(-c3ccc(N)cc3)nc2c1`: the inhibition is 26.4% (active).
As for `Cc1ccccc1OCC(=O)N(Cc1cccc(F)c1)C1CCS(=O)(=O)C1` (stereo unspecified), the figure is -1.03%; as for `O=C(Oc1ccc(-c2nc(-c3ccccn3)no2)cc1)c1ccccc1`, 3.06%.
As for `O=C(c1ccccc1)N1CCN(C(=O)N2CCCCC2)CC1`, the figure is -0.28%; as for `CCCS(=O)(=O)N1CCCC(C(=O)NCCN2CCCCC2C)C1` (stereo unspecified), 20.8% (active); as for `Cc1cc(C)cc(C(=O)OCC(=O)NCCNC(=O)COC(=O)c2cc(C)cc(C)c2)c1`, -1.1%.
To `COCC1CCCN(C(=O)c2ccc3oc(C(C)C)nc3c2)C1` (stereo unspecified) belongs 2.21%; to `CCC1Oc2ccccc2N(CC(=O)NCCCN2CCN(CC)CC2)C1=O` (stereo unspecified), -0.16%.
Regarding `O=C(C1CCC1)N1CCN(c2ccccc2)CC1`, the inhibition is -0.73%.
Regarding `Cc1ccc(-c2cn3cc(C)ccc3n2)cc1`, the inhibition was 84.1% (active).
To `CCCCN(C)CCNC(=O)C1CCCN(S(=O)(=O)c2cccc3nsnc23)C1` (stereo unspecified) belongs -6.58%.
As for `O=C1CCC(C(=O)N2CCC(O)(c3ccccc3)CC2)CN1CCc1ccccc1` (stereo unspecified), the figure is -4.78%; as for `COCc1cc(=O)[nH]c(-c2ccc(C(F)(F)F)cc2)n1`, -1.15%; as for `O=C(Nc1cccnc1)c1cccc(S(=O)(=O)N2CCCC2)c1`, -0.49%.
To `COc1cc(CNC2CCCCC2)c(Br)cc1OC1CCCC1` belongs 35.2% (active); to `Cc1ccc(N/C=C/C(=O)c2ccccc2)cc1C`, -2.61%.
With `c1c2c(cc3sc(N4CCCCC4)nc13)OCCO2`, the inhibition was 56.8% (active).
To `COCCn1c(N)c(NCc2ccccc2)c(=O)[nH]c1=O` belongs 7.03%; to `Cc1cc(C(=O)CCl)c(C)n1CC1COc2ccccc2O1` (stereo unspecified), 4.06%.
For the compound `CC1CN(C(=S)SCC(=O)c2ccccc2)CC(C)O1` (stereo unspecified), the inhibition was 1.9%.
As for `Cc1cc(C)cc(NC(=O)NC2CCCCCCC2)c1`, the figure is -3.82%.
Consider `Cc1ccc(C)c(NS(=O)(=O)c2c(C)[nH]c(C)c2C(=O)N2CCCCC2)c1`, for which the inhibition is 3.8%.
As for `NC1=NN(c2cccc(C(=O)O)c2)C(=O)C1`, the figure is 3.9%.
To `COc1ccc(C(C)NC(=O)C2CCCC2)cc1` (stereo unspecified) belongs -1.94%; to `CC(C)c1nc2ccc(C(=O)O)cc2[nH]1`, 37.9% (active).
In the case of `Oc1ccc(-c2onc3ccc(Cl)cc23)cc1`, the inhibition is -0.76%.
Take `CCCc1ccc(OCCNC(=O)c2ccco2)cc1`: the inhibition was -5.63%.
As for `Cc1csc(SCC(=O)Nc2sccc2C#N)n1`, the figure is 17.4% (active); as for `O=C(CN(C(=O)c1nsc(Cl)c1Cl)c1cccc(F)c1)NC1CCCC1`, -2.72%; as for `COC(=O)c1ccc(COc2ccc(C#N)cc2)o1`, -2.93%.
